Measurements reported in PubChem BioAssay AID686970 (National Center for Advancing Translational Sciences (NCATS), 2013).
In all, about 360,000 compounds went through this assay and about 6,000 (1.7%) were called active. Roughly 8% stayed inconclusive and do not appear here. Calls come from the whole dose curve; as a rule, active = well fitted cell-killing curve with a large enough effect; inconclusive = small, poorly fitted or top-dose-only effect, or effect the other way; inactive = flat fitted curve, though single readings scatter. The full list was thinned out, with actives kept by preference.

assay: qHTS for induction of synthetic lethality in tumor cells producing 2HG: qHTS for the HT-1080-NT fibrosarcoma cell line; conditions: HT-1080-NT fibrosarcoma viability, CellTiter-Glo ATP luminescence, 48 h; series mostly up to 46.1 µM; activity, negative = less viability: at the top concentration;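 note: NT is the 2HG producing partner of a matched IDH1 knockdown line; nearly all actives have a fitted effect of over 55% in size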;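 for activity, negative = less viability: 0% = DMSO-treated cells and -100% = media-only wells without cells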
How it was run: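 Read-out is CellTiter-Glo luminescence after 10 minutes at room temperature, following 48 hours' compound treatment of HT-1080-NT cells (750 cells/well, RPMI, 5% FBS, 37 degrees C).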
Potency is the fitted concentration of half-maximal effect.

SMILES	activity, negative = less viability	Potency
COc1ccc(C(=O)C2CCCN(Cc3ccc4nonc4c3)C2)c(C)c1 (configuration not stated)	-10.5% (inactive)	
CCN1C(=O)[C@H]2[C@@H](c3ccc(C(F)(F)F)cc3)N[C@]3(CCCN(Cc4ccc(Br)cc4)C3=O)[C@H]2C1=O	-8.24% (inactive)	
COC(=O)N(NC(=O)C(O)(C(C)C)C(C)C)c1ccccc1	18.4% (inactive)	
CC1CC(C)CN(CCCNC(=O)Cn2ncc3c([nH]c4ccccc43)c2=O)C1 (configuration not stated)	5.3% (inactive)	
COc1ccc(C(N)c2csc(NC(=O)Nc3cccc(C(F)(F)F)c3)n2)cc1 (configuration not stated)		20.6 µM (active)
C[C@H]1CN([C@@H](C)CO)C(=O)c2cc(-c3ccccc3F)cnc2O[C@H]1CN(C)C(=O)C1CCOCC1	0.535% (inactive)	
COc1ccc(S(=O)(=O)N[C@@H]2C=C[C@@H](CC(=O)N3CCc4ccccc4C3)O[C@@H]2CO)cc1	5.92% (inactive)	
COc1ccc(CC2c3cc(OC)c(OC)cc3CC[N+]2(C)CCC(=O)OCCCCCOC(=O)CC[N+]2(C)CCc3cc(OC)c(OC)cc3C2Cc2ccc(OC)c(OC)c2)cc1OC (configuration not stated)		18.4 µM (active)
C=CCC[C@@H](CCCCC)OC(=O)/C=C/[C@@H](O)[C@H](O)C[C@H](O)CC=C	-18.2% (inactive)	
CCOC(=O)C1CCCN(C(=O)c2ccc(C)c(F)c2)CC1 (configuration not stated)	12.6% (inactive)	
CCC(C)CN1C(=O)CN(S(C)(=O)=O)CC1(C)C(=O)Nc1ccc2c(c1)OCCO2 (configuration not stated)	-1.35% (inactive)	
CC(C)c1cc(C(=O)NC2CCCCCC2)c2ccccc2n1	-7.58% (inactive)	
COc1ccc(C(CNC(=O)c2ccc(OCc3cscn3)cc2)N2CCCC2)cc1 (configuration not stated)	-5.47% (inactive)	
COc1ccc2[nH]c(=O)c(CN(Cc3nnnn3CCc3ccccc3)CC3CCCO3)cc2c1 (configuration not stated)	-12% (inactive)	
O=C1NC(c2cccc(Cl)c2)Nc2ccccc21 (configuration not stated)		11.6 µM (active)
COc1cc([N+](=O)[O-])ccc1NC(=O)COC(=O)CCOc1ccc(C)cc1		20.6 µM (active)
O=c1[nH]c2cccnc2n(CCNc2ncc(C(F)(F)F)cc2Cl)c1=O	-5.03% (inactive)	
CC1(C)CN(CCc2ccccc2)C(=O)[C@H]1CC(=O)Nc1ccc(Br)cc1	-0.774% (inactive)	
Cc1ccc(C(=O)N2CCCc3ccccc32)c(Cl)c1	-0.902% (inactive)	
CC1(C)N=C(N)NC(Nc2ccc(Cl)cc2)=N1	14.3% (inactive)	
CSc1ncnc2c1ncn2CCCNCC(C)c1ccccc1 (configuration not stated)	-0.244% (inactive)	

SMILES	activity, negative = less viability	Potency
CCCCC[C@@H]1C=C(C(=O)OCC)[C@H](c2ccccc2)N1S(=O)(=O)c1ccc(C)cc1	-18.3% (inactive)	
CC(C)c1nccn1S(=O)(=O)c1cc([N+](=O)[O-])ccc1Cl	10.8% (inactive)	
O=C(c1cccc([N+](=O)[O-])c1)N1CCN(Cc2ccccc2)CC1	13.5% (inactive)	
CC[C@@H]1CC2=C(C(=O)OC(C)(C)O2)[C@@H](CC)O1	20.4% (inactive)	
CCc1nc2ccc(C(=O)N3CCN(S(=O)(=O)CC)CC3)cn2c1N(C=O)CCC(C)C	11.2% (inactive)	
CC(C)(C)Cc1c(C2CCCCC2)nc2ccc(Br)cn12	-24.8% (inactive)	
CCCCN1CC(C)(C)[C@H](CC(=O)Nc2ccc(Br)cc2)C1=O	15.3% (inactive)	
CN1OC[C@@H]2CN(C(=O)c3ccc(-c4ccccc4)cc3)[C@H](c3ccc(-c4cccc(F)c4)cc3)C[C@@H]21	-3.98% (inactive)	
CC(=O)Nc1ccc(C=CC(=O)c2ccc([N+](=O)[O-])cc2)cc1	7.09% (inactive)	
CC1(C(=O)Nc2ccc3c(c2)OCCO3)CCN1C(=O)Cc1cc(F)ccc1F (configuration not stated)	13.2% (inactive)	
COc1cccc(CN2CCC(C(=O)NC(c3ccc4c(c3)OCO4)c3ccccn3)CC2)c1 (configuration not stated)	2.22% (inactive)	
COc1ccc(/C=C2\CCc3ccccc3C2=O)c(OC)c1OC	2.07% (inactive)	
O=C(CSc1ccc(Cl)cc1)NC1CC1	-0.483% (inactive)	
O=S1(=O)CC(N2CCSCC2)CN1Cc1cn(Cc2cccc(Cl)c2)nn1 (configuration not stated)	18.5% (inactive)	
CS(=O)(=O)N(CC(O)Cn1c2ccccc2c2ccccc21)c1cccc2ccccc12 (configuration not stated)		18.4 µM (active)
O=C(c1ccccc1)N1CCN(c2cc(-c3ccccc3)nc3cc(-c4cccc(Cl)c4)nn23)CC1	3.77% (inactive)	
Cn1c(NCc2cccnc2)nc2cc(-c3ccc(F)cc3)sc2c1=O	3.48% (inactive)	
Cn1c(=O)c2cc(NC(=O)NCCc3cccs3)ccc2n1Cc1cccc(C(F)(F)F)c1	2.3% (inactive)	
CCc1nc2ccc(C(=O)N3CCC(O)(Cc4ccccc4)CC3)cn2c1N(C)C(=O)Cc1ccccc1	16.9% (inactive)	
COc1ccc(NC(=O)N(C)C[C@@H]2OCc3cn(nn3)CCCC(=O)N([C@H](C)CO)C[C@H]2C)c(OC)c1	-9.92% (inactive)	
CCCOc1ccc(C(=O)C(CCC(CNCC)C(=O)c2ccc(OCCC)cc2)CNCC)cc1 (configuration not stated)		16.4 µM (active)

SMILES	activity, negative = less viability	Potency
O=c1[nH]c(CCl)nc2cc(-c3ccc(Cl)cc3)sc12		16.4 µM (active)
Cc1c(C(=O)NCc2ccc(C#N)cc2)sc(=O)n1Cc1ccc(C(=O)N(C)C)cc1	5.36% (inactive)	
O=C(NCc1ccc(F)cc1F)[C@@H]1CCCN1C(=O)[C@@H]1CCCN1C(=O)c1cccc(Cl)c1	10.8% (inactive)	
COCCn1c(SCC(=O)Nc2ccc(F)cc2F)nc2c(c1=O)SCC2	-4.25% (inactive)	
Oc1ccc(N2CCN(C(=S)NCc3ccccc3)CC2)cc1		9.2 µM (active)
COc1ccc(CCNC(=O)Nc2ccc3c(c2)c(=O)n(C)n3C)cc1OC	18.5% (inactive)	
Cc1sc2ccccc2c1CNC[C@H]1O[C@@H](n2ccc(=O)[nH]c2=O)[C@H](O)[C@@H]1O	21.8% (inactive)	
Cc1cccc2cc3c(N)c(C(=O)N4CCCc5ccccc54)sc3nc12		3.26 µM (active)
COc1ccc(Nc2ccc3ccccc3c2)cc1	-25.9% (inactive)	
CCc1ccccc1OCC(=O)Nc1nnc(C2CC2)s1	6.09% (inactive)	
Fc1cccc(Cc2c(-c3cccc(Cl)c3)nc3ccc(Br)cn23)c1	-23.5% (inactive)	
O=C(Nc1ccccc1)c1ccccc1OCc1ccccc1	14.1% (inactive)	
CCc1nc2c(OCc3ccc(Cl)cc3Cl)cccn2c1N(C)C(=O)C(C)C		16.4 µM (active)
Cc1ccc(Cn2c(C)c3cnn(CC(=O)NCCN4CCOCC4)c(=O)c3c2C)cc1	9.01% (inactive)	
C[C@@H]1CN([C@@H](C)CO)S(=O)(=O)c2ccc(C#Cc3cccc(F)c3)cc2O[C@H]1CN(C)S(=O)(=O)c1cn(C)cn1	-24.4% (inactive)	
C=CCC[C@H](CCCCC)OC(=O)/C=C/[C@H](O)[C@@H](O)C[C@@H](O)CC=C	-23.8% (inactive)	
CCCCOC(=O)Nc1nccs1	3.33% (inactive)	
CN(C)CCOCCOc1ccc(Cl)c2ccccc12		18.4 µM (active)
COCCNC(=O)c1cc2c(Br)ccc(Br)c2nc1N	-6.43% (inactive)	
CCCCc1ccc(S(=O)(=O)NC(=O)C2(C)CCN2C(=O)c2ccccc2)cc1 (configuration not stated)	8.41% (inactive)	
